Assay outcomes as filed in PubChem.
KCNH2 3.1 block: blocks the human KCNH2 3.1 channel isoform | U2OS KCNH2 3.1, thallium flux FluxOr; stronger effect = lower value | activity change, % (tested at about 1.8 µM) | hit rate 0.95% among 340,000;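 active = maximum activity change below -70%; inconclusive = maximum activity change from -70% to -50%; inactive = maximum activity change above -50%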;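 also: thallium influx rate constant from kinetic fluorescence after stimulation buffer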
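Channel expression came from 3.1 mutant virus (1.77 x 10^8 /mL) applied to suspended U2OS cells for 4 h. Flux was tracked with FluxOr dye plus Red40 quencher, and kinetic rate constants normalized to controls.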
RXFP1 antagonist: blocks the human relaxin receptor RXFP1 | HEK293-RXFP1, relaxin-stimulated cAMP HTRF, 30 min; stronger effect = lower value | Q9HBX9 | hit rate 0.59% among 350,000 | activity change, negative = inhibition, % at 57.5 µM;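 active = activity change of -60% or lower, but not beyond a set lower limit; inconclusive = change between -60% and -40%, or beyond the set limit; inactive = change above -40%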
RXFP1 agonist: activates the human relaxin receptor RXFP1. AID 2676. hit rate 0.3% among 370,000. Potency, µM (series often up to 57.5 µM), hits mostly activators. HEK293T-RXFP1 cAMP TR-FRET, 30 min; response scale: percent of porcine relaxin response, buffer zero; active = well fitted activation curve with a large enough effect; inconclusive = small, poorly fitted or top-dose-only effect; also: nearly all actives have a fitted effect of over 60% in size
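HEK293 cells stably expressing RXFP1, treated 30 min at 37C with compounds plus PDE4 inhibitor Ro 20174; cAMP measured by HTRF TR-FRET. Normalized to buffer and 29 nM porcine relaxin; EC50 by Hill fit.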
hERG WT inh: inhibitors of human wildtype KCNH2 potassium channel. activity change, % at 1.84 µM. Q12809. U2OS, BacMam KCNH2, thallium flux FluxOr; stronger effect = lower value. hit rate 0.37% among 340,000;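 active = maximum activity change below -70%; inconclusive = maximum activity change between -70% and -50%; inactive = maximum activity change above -50%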
Target sequence (Q12809 whole entry, looked up): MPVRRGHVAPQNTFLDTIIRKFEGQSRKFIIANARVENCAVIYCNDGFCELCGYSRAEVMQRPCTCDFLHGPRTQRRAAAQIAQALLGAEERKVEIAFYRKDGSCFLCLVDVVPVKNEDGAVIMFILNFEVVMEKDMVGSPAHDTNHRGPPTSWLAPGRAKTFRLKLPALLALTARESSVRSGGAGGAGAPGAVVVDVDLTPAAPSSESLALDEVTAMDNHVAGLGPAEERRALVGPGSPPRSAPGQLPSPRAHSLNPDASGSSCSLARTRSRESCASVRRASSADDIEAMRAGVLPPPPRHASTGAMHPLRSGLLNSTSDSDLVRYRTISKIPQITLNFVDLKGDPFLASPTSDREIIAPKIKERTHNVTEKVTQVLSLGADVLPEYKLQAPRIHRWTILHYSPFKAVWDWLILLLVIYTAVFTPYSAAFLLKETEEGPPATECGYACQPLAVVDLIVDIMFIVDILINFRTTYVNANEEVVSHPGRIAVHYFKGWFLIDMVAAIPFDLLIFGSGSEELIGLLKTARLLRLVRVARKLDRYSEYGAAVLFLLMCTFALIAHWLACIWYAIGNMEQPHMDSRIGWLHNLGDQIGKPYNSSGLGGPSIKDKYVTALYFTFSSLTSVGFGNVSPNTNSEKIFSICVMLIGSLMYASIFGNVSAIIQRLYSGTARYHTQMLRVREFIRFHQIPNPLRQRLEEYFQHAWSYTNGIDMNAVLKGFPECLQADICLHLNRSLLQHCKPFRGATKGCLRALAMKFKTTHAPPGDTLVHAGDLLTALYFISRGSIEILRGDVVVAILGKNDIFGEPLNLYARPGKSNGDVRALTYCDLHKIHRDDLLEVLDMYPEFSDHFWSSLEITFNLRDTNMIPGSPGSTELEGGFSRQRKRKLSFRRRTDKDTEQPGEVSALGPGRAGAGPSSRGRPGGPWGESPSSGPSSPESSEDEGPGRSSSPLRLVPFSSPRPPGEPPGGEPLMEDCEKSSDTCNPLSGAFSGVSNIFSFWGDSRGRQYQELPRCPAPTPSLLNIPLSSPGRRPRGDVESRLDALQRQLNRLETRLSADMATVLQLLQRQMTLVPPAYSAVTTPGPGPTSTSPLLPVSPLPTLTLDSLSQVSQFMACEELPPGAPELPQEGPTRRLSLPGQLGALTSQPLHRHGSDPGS
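U2OS cells were transduced with wild-type KCNH2 virus (2.03 x 10^8 / mL) for 4 h at room temperature, then cultured overnight at 37 C. Thallium flux was read with FluxOr dye. Rate constants were normalized to DMSO controls.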
pAkt inh: blocks phosphorylation of Akt; AID 651550; hit rate 0.32% among 360,000; Neuro2A IGF-stimulated pAkt S473 HTRF, 20 min; stronger effect = lower value; activity change, % for hits at 50 µM; in the data active = activity change below about -80%; inconclusive = mostly about -51% to -80%
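Neuro2A cells in DMEM with 0.5% FBS, overnight at 37 deg C, given compound at single 50 µM final, then IGF (6 nM final) for 20 min at 37 deg C. Lysed; phospho-Akt Ser473 by HTRF after 24 h, 665/615 ratio.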
Large screens that a line does not name were inactive. An excerpt weighted towards active compounds, which were near 1.7% of everything screened.

CCc1ccc(OC(=O)Cc2ccc(OC)c(S(=O)(=O)N3CCOCC3)c2)cc1	none
COCCn1c(-c2ccc(Br)cc2)csc1=Nc1cccnc1	KCNH2 3.1 block -79
O=C(/C=C/c1cccc2ccccc12)c1ccncc1	RXFP1 antagonist -71.3
O=C(CCNS(=O)(=O)c1ccccc1)OCc1nnc(-c2ccccc2)o1	KCNH2 3.1 block -197.6, hERG WT inh -131.4
Cc1cc(NC(=O)CSc2ncccn2)no1	none
O=C(O)CSc1ncnc2c1oc1ccccc12	RXFP1 agonist inconclusive
Cc1c(CN(C)C(=O)c2cc(-c3ccccc3)nc3ccc(Br)cc23)cnn1C	RXFP1 agonist 15.8µM (no result: KCNH2 3.1 block, RXFP1 antagonist, hERG WT inh, pAkt inh)
C/C=C/c1ccc(OCC(O)CNCC(c2ccc(OC)cc2)N(C)C)c(OC)c1 (stereo not drawn)	KCNH2 3.1 block -73.4
O=C(Nc1ncc([N+](=O)[O-])s1)C1CCN(S(=O)(=O)c2cnc[nH]2)CC1	none
CCC(c1nnc(SCC(=O)Nc2ccc(N3CCOCC3)cc2)n1Cc1ccccc1)N(C)C (stereo not drawn)	none
O=C(NCCCn1ccnc1)c1cn(-c2ccccc2)nc1-c1ccc(F)cc1	none
CCn1c(N2CCN(C(=O)/C=C/c3ccccc3)CC2)nc2ccccc21	KCNH2 3.1 block -90.3, hERG WT inh inconclusive
COc1cccc(NC(=O)COC(=O)c2c(NC(C)=O)sc(C)c2C)c1	hERG WT inh -73
O=C(CNC(=O)C(c1ccccc1)c1ccccc1)OCC(=O)c1cccs1	none (no result: RXFP1 antagonist)
CCN(Cc1ccccc1)S(=O)(=O)c1ccc2c(c1)NC(=O)CS2	RXFP1 antagonist -72.4 (no result: pAkt inh)
Cc1ccc(C)c(N2CCN(S(=O)(=O)c3cc(-c4cc(C)no4)ccc3C)CC2)c1	none (no result: KCNH2 3.1 block, hERG WT inh, pAkt inh)
CCc1ccc2nc(NC(=O)Cn3cnc4ccccc4c3=O)sc2c1	none
COc1ccc(CN(C)C(=O)c2cc(-c3ccccc3)nc3ccc(C)cc23)c(OC)c1OC	none
CC(C)C[C@H]1CNC(=O)C(=O)N1C[C@H]1CCCN1C[C@H](CC(C)C)N1C[C@H](CC(C)C)N(CCc2ccccc2)C(=O)C1=O	none (no result: KCNH2 3.1 block, RXFP1 antagonist, RXFP1 agonist, hERG WT inh)
c1ccc(COc2ncnc3c2ncn3CCCNCC(c2ccccc2)c2ccccc2)cc1	KCNH2 3.1 block -72.4 (no result: RXFP1 agonist)
CCOc1ccccc1NC(=O)CSc1ccc2nnc(-c3cccnc3)n2n1	RXFP1 agonist inconclusive
Cc1cc(NC(=O)CSc2ncnc3c2cnn3-c2cccc(Cl)c2)no1	RXFP1 agonist 6.3µM
CCn1c(=O)n(CC)c2cc(NS(=O)(=O)c3ccccc3)ccc21	none
O=C(CSc1nnc(-c2cccc(Br)c2)o1)NCC1CCCO1 (stereo not drawn)	KCNH2 3.1 block -174.1, hERG WT inh -218.5 (no result: RXFP1 agonist)
Cc1nc2ccccc2nc1N1CCC(C)CC1	none
O=C(CSCc1ccccc1)NCCc1ccc(F)cc1	KCNH2 3.1 block -100
c1csc(-c2csc3nc(CN4CCOCC4)nc(NCc4ccc5c(c4)OCO5)c23)c1	none
O=C(NCc1ccccc1)C(=O)Nc1c2c(nn1-c1ccc(F)cc1)CSC2	RXFP1 antagonist -79 (no result: KCNH2 3.1 block, hERG WT inh, pAkt inh)
CN(C)CCSc1nnc2sc3ccccc3n12	pAkt inh -106%
O=C(Nc1ccccc1C(=O)Nc1ccccc1C(=O)NCc1ccco1)c1ccco1	RXFP1 agonist inconclusive
Cc1ccc2c(c1C)-c1c(ccc(C)c1C)C(=O)C2=O	RXFP1 antagonist -69 (no result: RXFP1 agonist)
O=C(CC[C@H]1O[C@@H](n2ccc(=O)[nH]c2=O)[C@H](O)[C@@H]1O)NCCc1c[nH]c2ccccc12	none (no result: KCNH2 3.1 block, RXFP1 antagonist, RXFP1 agonist, hERG WT inh)
CN(Cc1ccc(C(C)(C)C)cc1)Cc1cccc2ccccc12	none (no result: KCNH2 3.1 block, RXFP1 agonist, hERG WT inh, pAkt inh)
CCOc1ccc(C2/C(=C(\O)c3ccc4c(c3)OCCO4)C(=O)C(=O)N2CCCN2CCOCC2)cc1 (stereo not drawn)	none
COC(=O)Cc1ccc(NC(=S)N2CCC(Cc3ccccc3)CC2)cc1	none
O=C(NCc1nnc2c(C(F)(F)F)cc(Cl)cn12)c1ccc2c(c1)OCO2	RXFP1 agonist inconclusive, hERG WT inh -160.0
Cc1c(CN2CCC(n3nccc3NC(=O)C3CC3)CC2)[nH]c2ccccc12	KCNH2 3.1 block -73.8
O=C(c1ccccc1)c1ccc(Cn2cc(-c3ccccc3)nn2)cc1	none (no result: KCNH2 3.1 block, RXFP1 antagonist, hERG WT inh)
C/C=C/c1ccc(OCC(O)CNCCc2ccc(OC)cc2)c(OC)c1 (stereo not drawn)	KCNH2 3.1 block -71.0
COC(=O)c1ccc(CN2CCC(n3nccc3NC(=O)C3CC3)CC2)cc1	none
Cc1cc(C)nc(NC(=NCCc2c[nH]c3ccc(Cl)cc23)NC(=O)c2ccccc2C)n1	none (no result: KCNH2 3.1 block, RXFP1 antagonist, hERG WT inh, pAkt inh)
Cc1ccc(NC(=O)c2ccc(Br)cc2)c(C(=O)c2ccccc2)c1	none (no result: KCNH2 3.1 block, hERG WT inh, pAkt inh)
COc1cc(NC(=O)CCc2ccccc2)nc(OC)n1	none
CC(=O)N(C(C)=O)N1C(=O)/C(=C/c2ccc(Cl)cc2)SC1=S	RXFP1 antagonist -108.6
O=C(Cc1ccc(Cl)cc1)NN1C(=O)c2ccccc2C1=O	none
Cc1ccc(CNC(=O)Nc2ccc(OC(F)(F)F)cc2)n1C	none
O=C(CN1CCN(Cc2ccccc2)CC1)N1CCCCCC1	KCNH2 3.1 block -83.2
CCOC(=O)c1[nH]c2c(c1Cc1ccccc1)C(=O)CC(c1ccc(C(C)(C)C)cc1)C2 (stereo not drawn)	RXFP1 antagonist -64 (no result: KCNH2 3.1 block, hERG WT inh, pAkt inh)
O=C(Nc1nc(-c2ccc3c(c2)OCCO3)cs1)c1ccc(Br)o1	KCNH2 3.1 block -74 (no result: RXFP1 agonist)
Fc1ccc2[nH]c3c(N4CCN(c5ccccc5)CC4)ncnc3c2c1	pAkt inh -90%
Cc1ccc(-n2nnnc2C(Cl)c2nnnn2-c2ccc(C)cc2)cc1	RXFP1 antagonist -63
Cn1cc(S(=O)(=O)NCCc2ccccc2)c(=O)n(C)c1=O	none
COc1ccc2cc(Br)ccc2c1CC(=O)NC1CC(C)(C)NC(C)(C)C1	hERG WT inh -123.4
Cc1cc(NC(=O)CSc2ncn(-c3ccccc3)n2)no1	pAkt inh -112%
COc1ccc(NC(=O)CSc2cc(C)nc3c(-c4ccccc4)cnn23)cc1	none
O=C(c1ccc2c(=O)n(C3CCCC3)c(=S)[nH]c2c1)N1CCCCCC1	RXFP1 antagonist -62.6
CCCN1CCN(CC(=O)Nc2nc3ccccc3s2)CC1	none
OC(COc1ccc2c(c1)CCC2)CN1CCN(c2ccccc2F)CC1 (stereo not drawn)	none
COc1ccc(-n2nnc3c(=O)n(CC(=O)NCC4CCCO4)cnc32)cc1 (stereo not drawn)	RXFP1 agonist 11.2µM
CCCCCCCCC[n+]1cccc2c3ccccc3ccc21	RXFP1 antagonist -60
Cc1ccc2nc(N3C(=O)C(O)=C(C(=O)c4cc5ccccc5o4)C3c3cccs3)sc2c1 (stereo not drawn)	none
CC1=C(C(=O)OCC2CCCCC2)C(c2ccc(Cl)cc2Cl)CC(=O)N1 (stereo not drawn)	none (no result: KCNH2 3.1 block, RXFP1 antagonist, hERG WT inh, pAkt inh)
O=C(O)C1CC1(c1ccccc1)c1ccccc1 (stereo not drawn)	none
